Experimental data from the supplement of paper PMC6992640.
± gives the standard deviation of the averaged measurements.

Experiments:
Assay in all cases: cell viability (% of vehicle); higher = less cytotoxic
Details in all cases: 10 µM; 72 h
HCI01 = test system: HCI01 (cells of a triple-negative basal-like breast cancer xenograft)
HCI03 = test system: HCI03 (cells of an ER-positive luminal breast cancer xenograft)
HCI09 = test system: HCI09 (cells of a triple-negative luminal androgen receptor type breast cancer xenograft)
HCI11 = test system: HCI11 (cells of an ER-positive luminal breast cancer xenograft)
HCI13 = test system: HCI13 (cells of an ER-positive luminal breast cancer xenograft)
HCI16 = test system: HCI16 (cells of a triple-negative basal-like breast cancer xenograft)
UCD52 = test system: UCD52 (cells of a triple-negative basal-like breast cancer xenograft)
WHIM2 = test system: WHIM2 (cells of a triple-negative basal-like breast cancer xenograft)
WHIM30 = test system: WHIM30 (cells of a triple-negative basal-like breast cancer xenograft)
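Also: PDX cells carrying CMV promoter-driven luciferase, viability read as total photon flux per second by IVIS imaging following D-luciferin, vehicle control 0.1% DMSO.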

Row | Structure (SMILES) | cell viability (HCI01) | cell viability (HCI03) | cell viability (HCI09) | cell viability (HCI11) | cell viability (HCI13) | cell viability (HCI16) | cell viability (UCD52) | cell viability (WHIM2) | cell viability (WHIM30)
1 | CN(C)CCCN1c2ccccc2CCc2ccccc21.Cl [Imipramine (hydrochloride)] | 104 ± 14 | 88.1 | 84.9 ± 5.2 | 60 | 95.1 ± 1.8 | 119 | 90.4 ± 7.2 | 82.5 ± 12 | 79.7 ± 8.5
2 | Nc1ccc(C(=O)NCC(=O)[O-])cc1.[Na+] [Sodium 4-amiropparaty Hyalrate] | 107.1 ± 0.65 | 109 | 122 ± 35 | 110 | 112 ± 12 | 107 | 91.5 ± 8.8 | 95.4 ± 6 | 171 ± 21
3 | Cc1ccnc2c1NC(=O)c1cccnc1N2C1CC1 [Nevirapine] | 112 ± 2.5 | 105 | 122 ± 49 | 113 | 96.5 ± 3.9 | 96 | 96.8 ± 6.9 | 93.1 ± 23 | 130 ± 5.6
4 | Cl.Clc1cccc(Cl)c1NC1=NCCN1 [Clonidine HCl] | 132 ± 6.9 | 127 | 99 ± 9 | 114 | 111 ± 6.8 | 135 | 94.9 ± 3.3 | 104 ± 15 | 124.6 ± 0.22
5 | CC(c1ncncc1F)C(O)(Cn1cncn1)c1ccc(F)cc1F (stereo not given) [Voriconazole] | 121 ± 8.9 | 133 | 98.8 ± 11 | 121 | 137 ± 7.1 | 115 | 106 ± 22 | 105 ± 9.5 | 137 ± 22
6 | COc1cc(C(=O)NC2CCCNC2)cc(OC)c1OC (stereo not given) [Troxipide] | 98.8 ± 1 | 110 | 107 ± 28 | 96.3 | 57.8 ± 3.5 | 106 | 96.8 ± 7.8 | 103 ± 15 | 137 ± 11
7 | CN1CCN2c3ccccc3Cc3ccccc3C2C1.Cl (stereo not given) [Mianserin HCl] | 124 ± 24 | 98.3 | 89.4 ± 4.5 | 95.9 | 90 ± 21 | 92.4 | 74.3 ± 4.9 | 73.1 ± 24 | 109 ± 3.4
8 | O=C(O)CCNC(=O)c1ccccc1 [Betamipron] | 121 ± 22 | 105 | 87.5 ± 28 | 98.2 | 69.8 ± 10 | 98.9 | 99.9 ± 9.4 | 101 ± 11 | 108 ± 4.5
9 | S=P(N1CC1)(N1CC1)N1CC1 | 109 ± 26 | 143 | 104 ± 1.4 | 103 | 111.3 ± 0.35 | 120 | 96.8 ± 5.2 | 83.8 ± 23 | 119 ± 11
10 | COc1cc(C2c3cc4c(cc3C(OC3OC5COC(C)OC5C(O)C3O)C3COC(=O)C23)OCO4)cc(OC)c1O (stereo not given) [Etoposide] | 103 ± 7.8 | 94.2 | 90 ± 4.5 | 89.4 | 84 ± 3 | 69.7 | 120 ± 4.3 | 91.8 ± 6 | 95.3 ± 21
11 | Cl.NC12CC3CC(CC(C3)C1)C2 [Amantadine HCl] | 136 ± 17 | 117 | 104 ± 1.4 | 98.7 | 120 ± 7.4 | 132 | 93.3 ± 2.1 | 107 ± 17 | 105 ± 1.4
12 | COCCCOc1ccnc(C[S+]([O-])c2nc3ccccc3[nH]2)c1C (stereo not given) [Rabeprazole] | 156 ± 40 | 159 | 116 ± 3.5 | 123 | 152 ± 1.6 | 161 | 128 ± 27 | 131 ± 15 | 138 ± 8.2
13 | CCN(CC)C(=O)C(C#N)=Cc1cc(O)c(O)c([N+](=O)[O-])c1 [Entacapone] | 121 ± 8.8 | 159 | 105 ± 2.4 | 80.8 | 98.77 ± 0.41 | 105 | 98.7 ± 14 | 192 ± 14 | 104 ± 7
14 | CN1CCCN=C1C=Cc1cccs1.O=C(O)c1cc2ccccc2c(Cc2c(O)c(C(=O)O)cc3ccccc23)c1O [Pyrantel Pamoate] | 82.3 ± 44 | 117 | 114 ± 12 | 101 | 146 ± 13 | 109 | 99.5 ± 12 | 95.8 ± 17 | 130 ± 3
15 | CC12CCC3c4ccc(O)cc4CCC3C1CC(O)C2O (stereo not given) [Estriol] | 132 ± 20 | 118 | 125 ± 36 | 91.7 | 152 ± 25 | 152 | 105 ± 16 | 98.4 ± 8.9 | 150 ± 11
16 | O=c1oc2c(O)c(O)cc3c(=O)oc4c(O)c(O)cc1c4c23 [Ellagic acid] | 102 ± 15 | 144 | 100 ± 3 | 105 | 177 ± 43 | 125 | 103.5 ± 0.7 | 118 ± 11 | 115 ± 11
17 | Cc1cccc(C)c1NC(=O)C1CCCCN1C.Cl (stereo not given) [Mepivacaine HCl] | 87.6 ± 1.4 | 89.2 | 97.91 ± 0.71 | 96.2 | 124 ± 2.2 | 118 | 70.4 ± 3.6 | 89.7 ± 14 | 166 ± 4.5
18 | CC(=O)O[C@H]1C[C@@]2(C)[C@@H](C[C@@H](O)[C@H]3[C@@]4(C)CC[C@@H](O)[C@@H](C)[C@@H]4CC[C@@]32C)/C1=C(\CCC=C(C)C)C(=O)[O-].[Na+] [Fusidic Acid (sodium salt)] | 97.1 ± 30 | 116 | 112 ± 21 | 81.6 | 129 ± 2.5 | 121 | 111 ± 3.2 | 88.3 ± 15 | 149 ± 19

Row | Structure (SMILES) | cell viability (HCI01) | cell viability (HCI03) | cell viability (HCI09) | cell viability (HCI11) | cell viability (HCI13) | cell viability (HCI16) | cell viability (UCD52) | cell viability (WHIM2) | cell viability (WHIM30)
19 | CC1CCN(C(=O)CC#N)CC1N(C)c1ncnc2[nH]ccc12 (stereo not given) | 169 ± 6.3 | 143 | 81.1 ± 1.5 | 110 | 126 ± 11 | 151 | 136 ± 23 | 95.8 ± 7.4 | 160.4 ± 0.81
20 | CC(CCc1ccccc1)NCC(O)c1ccc(O)c(C(N)=O)c1.Cl (stereo not given) [Labetalol HCl] | 101 ± 12 | 106 | 95.8 ± 9.3 | 104 | 105 ± 7.3 | 112 | 85.7 ± 7 | 110 ± 15 | 111 ± 13
21 | CCN1CCCC1CNC(=O)c1cc(S(N)(=O)=O)ccc1OC (stereo not given) [Levosulpiride] | 127 ± 9.1 | 126 | 99.33 ± 0.17 | 98.2 | 77.9 ± 5.7 | 134 | 93.9 ± 1.6 | 109 ± 7.3 | 100 ± 7.4
22 | CN(C)C(=O)COC(=O)Cc1ccc(OC(=O)c2ccc(N=C(N)N)cc2)cc1.CS(=O)(=O)O [Camostat Mesilate] | 105 ± 24 | 133 | 85.2 ± 6.6 | 70.7 | 109 ± 5.7 | 112 | 99.8 ± 6.7 | 108 ± 5.9 | 110 ± 5.2
23 | CCOC(=O)C(CCc1ccccc1)NC(C)C(=O)N1Cc2ccccc2CC1C(=O)O.Cl (stereo not given) [Quinapril HCl] | 61.5 ± 37 | 111 | 72.7 ± 10 | 94.8 | 104 ± 5.7 | 96.9 | 83.7 ± 5.6 | 95.1 ± 3.9 | 105 ± 14
24 | NCCC(O)C(=O)NC1CC(N)C(OC2OC(CN)C(O)C(O)C2O)C(O)C1OC1OC(CO)C(O)C(N)C1O (stereo not given) [Amikacin] | 93.2 ± 16 | 144 | 105 ± 22 | 95.3 | 106 ± 16 | 114 | 103 ± 11 | 86.1 ± 8.6 | 117 ± 2.6
25 | CC1c2cccc(O)c2C(O)=C2C(=O)C3(O)C(O)=C(C(N)=O)C(=O)C(N(C)C)C3C(O)C21.Cl (stereo not given) [Doxycycline hyclate] | 159 ± 22 | 109 | 94.8 ± 12 | 114 | 107 ± 5.1 | 134 | 111 ± 3.3 | 90.9 ± 9.3 | 173 ± 22
26 | O=c1[nH]c(=O)n(C2CC(O)C(CO)O2)cc1C(F)(F)F (stereo not given) [Triflurdine (Viroptic)] | 123 ± 1.4 | 132 | 137 ± 70 | 111 | 147 ± 24 | 97.1 | 116 ± 1.5 | 87.8 ± 36 | 132 ± 15
27 | N#CC1CCCN1C(=O)CNC12CC3CC(CC(O)(C3)C1)C2 (stereo not given) [Vildagliptin (LAF-237)] | 118.9 ± 0.29 | 125 | 88.7 ± 16 | 126 | 96.1 ± 17 | 114 | 121 ± 12 | 112 ± 1.5 | 141 ± 20
28 | CCCNCC(O)COc1ccccc1C(=O)CCc1ccccc1.Cl (stereo not given) [Propafenone HCl] | 90.3 ± 6.7 | 119 | 96 ± 14 | 87.2 | 95.3 ± 7 | 101 | 76.9 ± 7.8 | 86.9 ± 20 | 115 ± 6.6
29 | CC(C)(Oc1ccc(CCNC(=O)c2ccc(Cl)cc2)cc1)C(=O)O [Bezafibrate] | 108.4 ± 0.24 | 101 | 95.5 ± 17 | 104 | 97.3 ± 2.6 | 123 | 101 ± 8.8 | 112 ± 14 | 113 ± 6.7
30 | COc1cc(Nc2ncc(F)c(Nc3ccc4c(n3)N(COP(=O)([O-])[O-])C(=O)C(C)(C)O4)n2)cc(OC)c1OC.[Na+].[Na+] [R788 disodium] | 86.4 ± 12 | 76.8 | 95.4 ± 11 | 86.8 | 86.4 ± 11 | 64.5 | 58 ± 4 | 79.4 ± 16 | 91.9 ± 3.2
31 | Nc1nc(=O)n(C2CSC(CO)O2)cc1F (stereo not given) [Emtricitabine] | 105 ± 9.3 | 153 | 104 ± 12 | 107 | 113 ± 11 | 94.6 | 79.81 ± 0.75 | 90 ± 8.8 | 98.1 ± 1.3
32 | COc1ccc(CC2c3cc(OC)c(OC)cc3CC[N+]2(C)CCC(=O)OCCCCCOC(=O)CC[N+]2(C)CCc3cc(OC)c(OC)cc3C2Cc2ccc(OC)c(OC)c2)cc1OC.O=S(=O)([O-])c1ccccc1.O=S(=O)([O-])c1ccccc1 (stereo not given) [Cisatracurium Besylate] | 177 ± 73 | 129 | 102 ± 17 | 109 | 80.4 ± 3.9 | 129 | 119 ± 6.3 | 65.1 ± 7.3 | 120 ± 7
33 | NCC1OC(OC2C(N)CC(N)C(OC3OC(CO)C(O)C(N)C3O)C2O)C(N)CC1O (stereo not given) [Tobramycin] | 112 ± 23 | 124 | 98.5 ± 5.4 | 83.1 | 58 ± 9.4 | 88 | 85.3 ± 6.8 | 122 ± 32 | 123 ± 5.3
34 | Clc1ccc(C(c2ccccc2Cl)C(Cl)Cl)cc1 (stereo not given) [Mitotane (Lsodren)] | 127 ± 3.6 | 112 | 148 ± 59 | 107 | 91.2 ± 3.4 | 121 | 97.871 ± 0.035 | 96.3 ± 24 | 142 ± 11
35 | NS(=O)(=O)c1cc(C(=O)O)c(NCc2ccco2)cc1Cl [Furosemide] | 108 ± 7.4 | 126 | 98.4 ± 8.6 | 105 | 89.1 ± 17 | 94.5 | 83.56 ± 0.16 | 98.3 ± 1.4 | 78.9 ± 6.2
